In the library only some 4.6% were active in any assay of this set; here they are far more common.
D1 ag: Allosteric Agonists of the Human D1 Dopamine Receptor: qHTS; HEK293 T-REx D1 cells, calcium flux, agonist mode; activation, % at 2 µM; 1% of 360,000 active; also: 0% is about no effect
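Tetracycline-induced HEK293 TREx D1 cells, force-coupled to calcium signalling, were dye-loaded with a no-wash calcium kit. Compound was pin-added after a 10 s baseline. Fluorescence was read kinetically at 1 cycle/s for 180 s, with calcium rises flagged as agonism.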
D1 PAM: Potentiators of Human D1 Dopamine Receptor: qHTS; 0.036% of 360,000 active; D(1A) dopamine receptor (Homo sapiens), P21728; AID 504651, 2011; HEK293 TREx D1 cells, calcium flux, dopamine EC20 potentiation; potentiation, % at 10 µM; in the data active = potentiation above about 30%; also: 0% is about no effect
TRHR enhancer: qHTS for Small Molecule Agonists and Allosteric Enhancers of Human TRH Receptor: Primary Screen for Enhancers. TRHR cells, fluo-8 calcium fluorescence, EC20 TRH enhancement. 0.66% of 360,000 active. AID 493056, 2011. enhancement, % at 2 µM; in the data active = enhancement above about 30%; also: 0% is about no effect
Target sequence (P34981 whole entry, looked up): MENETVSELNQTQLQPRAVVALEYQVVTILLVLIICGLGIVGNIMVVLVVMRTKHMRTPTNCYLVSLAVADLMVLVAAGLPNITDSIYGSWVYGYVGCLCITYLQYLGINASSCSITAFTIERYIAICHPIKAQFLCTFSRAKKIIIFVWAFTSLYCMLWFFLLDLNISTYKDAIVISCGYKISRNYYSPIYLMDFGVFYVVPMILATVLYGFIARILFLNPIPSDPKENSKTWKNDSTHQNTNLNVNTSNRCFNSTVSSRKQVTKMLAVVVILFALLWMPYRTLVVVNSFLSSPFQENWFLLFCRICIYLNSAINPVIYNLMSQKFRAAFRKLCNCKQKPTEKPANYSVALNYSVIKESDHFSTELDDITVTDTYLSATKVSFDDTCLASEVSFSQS
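Enhancer read-out: after compound pinning and an initial kinetic agonist-mode read, an EC20 of TRH (10 nM final) was injected and fluo-8 calcium signal (Ex 480/Em 530) followed at 1 s/cycle for 100 cycles in TRHR-expressing cells.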
TRHR agonist: qHTS for Small Molecule Agonists and Allosteric Enhancers of Human TRH Receptor: Primary Screen for Agonists. activation, % at 2 µM. TRHR cells, calcium flux fluo-8, FDSS agonist mode. Thyrotropin-releasing hormone receptor (Homo sapiens), P34981. 0.18% of 360,000 active. AID 493084, 2011; also: 0% is about no effect
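In this calcium-flux screen, cells bearing human TRHR are dye-loaded with fluo-8, baselined for 10 cycles, then exposed to library compounds; positive kinetic calcium responses during the agonist phase mark hits, with TRH as control.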
D1 antag: Antagonist of Human D 1 Dopamine Receptor: qHTS; D(1A) dopamine receptor (Homo sapiens), P21728; HEK293 TREx D1 cells, calcium flux, dopamine EC80; hits give low values; activity change, negative = inhibition, % at 10 µM; 3.2% of 360,000 active; in the data active = activity change below about -30%; also: % is scaled to controls: 0 for no effect and ±100 for the full control effect
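Calcium flux readout: force-coupled, inducible Hek293 Trex D1 line, cells induced overnight at 30 C with tetracycline, dye-loaded 30–90 min at RT. Antagonism scored against EC80 dopamine challenge given 180 s after compound.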
Numbers without * were called inactive; / = no result shown. Rule as the data show it, unless noted: active = activation above about 30%; inactive = the rest.

SMILES | D1 ag | D1 PAM | TRHR enhancer | TRHR agonist | D1 antag
CCOC(=O)/C(C#N)=C\c1ccc(CC)s1 | -1 | 5 | 6 | 0 | 2
COc1cccc(-c2csc(N3CCN(C(=S)Nc4ccccc4OC)CC3)n2)c1 | 2 | -7 | 15 | -2 | -35*
Cc1ccc(C(=O)CCC(=O)OCC(=O)NNC(=O)c2ccccc2Cl)cc1 | 1 | -4 | 32* | -1 | -8
COc1ccc(CNC(=O)CN2N=C(c3ccc(Cl)cc3)CCC2=O)cc1 | -3 | -2 | -18 | -1 | 15
CCCC(=O)OC1CC(C)N(C(=O)c2ccccc2)c2ccc(C)cc21 (stereo not given) | 32* | -24 | -2 | 0 | -8
Cc1cccc(N/C=C(\[N+](=O)[O-])S(=O)(=O)c2ccccc2)c1 | 1 | -4 | -3 | 1 | 4
COc1ccccc1CNC(=O)c1cc2c(s1)-c1ccccc1OC2 | 4 | -6 | 14 | 0 | -20
Cc1ccc(-c2ccc(CCC(=O)O)n2-c2cccc(C)c2C)cc1 | 0 | 2 | -3 | -1 | 6
N=c1c2c(-c3ccccc3)c(-c3ccccc3)n(Cc3ccco3)c2ncn1CCO | 2 | -4 | -4 | 0 | 27
Cn1c2cc(C(=O)O)sc2c2cnn(Cc3ccccc3F)c(=O)c21 | -1 | 14 | 6 | 1 | 7
O=C1CC(c2c[nH]c3ccccc23)C(=O)N1c1ccccc1 (stereo not given) | -1 | -6 | 3 | 0 | -34*
CC(=O)c1cccc(NC(=O)COC(=O)c2ccccc2C)c1 | 15 | -4 | 31* | -1 | -17
CC1CCCCN1C(=O)c1ccc(Br)o1 (stereo not given) | 4 | -1 | 32* | 0 | 6
N#C/C(=C/c1ccc(N2CCOCC2)o1)c1nc2ccccc2[nH]1 | 64* | 1 | -2 | 28 | 7
CCCC(=O)c1ccc(N2CCN(C(=O)c3cccs3)CC2)c(F)c1 | 3 | -4 | 7 | 0 | -12
O=S(=O)(c1ccc2c(c1)OCCO2)N1CCC(n2nnc3cc(F)ccc32)CC1 | 5 | -7 | -3 | 1 | -4
N=c1n(Cc2ccc(Cl)cc2)c2ccccc2n1CC(O)COc1ccccc1 (stereo not given) | 68* | -3 | 6 | 1 | -6
O=C(NCc1ccncc1)C(F)(F)C(F)(F)C(=O)NCc1ccncc1 | 6 | -7 | -1 | 1 | -43*
CCOC(=O)C1C(=O)NC(c2ccccc2)=NC1c1ccc(C(C)C)cc1 (stereo not given) | 0 | -3 | -8 | 0 | -34*
COc1cc(NC(=O)C(OC(=O)CNC(=O)c2ccccc2)c2ccccc2)cc(C(F)(F)F)c1 (stereo not given) | 7 | 4 | 9 | -1 | -8
COc1ccc(CCNC(=O)c2cnc3sc(N4CCOCC4)nn3c2=O)cc1 | 2 | -2 | -3 | 0 | 1
O=C(/C=C/c1cccc2ccccc12)c1ccncc1 | 2 | -3 | 6 | 2 | 2
Cc1ccc(NC(=O)CCN2C(=O)NC3(CCCC3)C2=O)cc1S(=O)(=O)N1CCOCC1 | 8 | -6 | 12 | 0 | -92*
CCCN1C(C(=O)c2ccccc2)=C(OC(=O)C(C)(C)C)c2ccccc2S1(=O)=O | 2 | 0 | -6 | 0 | 12
Cc1ccc(C(=O)N2CC=C(c3ccccc3)CC2)o1 | 0 | -2 | -3 | 0 | -6
SMILES | D1 ag | D1 PAM | TRHR enhancer | TRHR agonist | D1 antag
CC(=O)Nc1nonc1-c1nnc(SCc2ccccc2Cl)n1C | -2 | 0 | 7 | -2 | 7
O=C(Nc1c2c(nn1-c1ccc(F)cc1)CS(=O)C2)c1ccc2c(c1)OCO2 (stereo not given) | 2 | -5 | 0 | 0 | 14
O=C(Cc1cccc(C(F)(F)F)c1)Nc1cc(S(=O)(=O)N2CCOCC2)ccc1N1CCCC1 | 1 | -24 | -17 | 2 | -43*
CCOC(=O)c1sc(NC(=O)c2nc3ncccn3n2)c(C(=O)OC(C)C)c1C | 3 | -7 | -3 | 0 | 0
Cc1c(NS(C)(=O)=O)c(=O)n(-c2ccccc2)n1C | 1 | 5 | 17 | 0 | -7
O=C(NCCc1csc(-c2ccc(F)cc2)n1)c1cccs1 | -2 | -4 | 2 | -1 | -13
Cc1ccc(S(=O)(=O)N2CCN(C(=O)CSc3ccc(Cl)cc3)CC2)cc1 | 1 | -4 | -1 | 0 | -17
COc1cc(NC(=O)COc2ccc(Cl)cc2)ccc1NC(=O)C(C)C | 5 | -5 | 0 | -1 | 0
Cc1ccc2c(c1)sc1nc(-c3cc4ccccc4oc3=O)cn12 | -1 | 2 | 1 | -1 | 1
CC(C(=O)Nc1ccc(OC(F)(F)F)cc1)N1Cc2ccccc2C1=O (stereo not given) | -1 | -1 | 0 | 1 | -8
CCOC(=O)C1CCCN(c2nc3ccccc3nc2C(C#N)C(=O)OCC)C1 (stereo not given) | 10 | -14 | -1 | 2 | -26
Cc1ccccc1NS(=O)(=O)c1ccc2[nH]cc(C(=O)NC3CCCCC3)c(=O)c2c1 | 3 | -8 | -4 | 0 | -43*
CNc1ccc2c3c(cccc13)C(=O)N(C)C2=O | 338* | -18 | 47* | 262* | -38*
Cc1cc(C)cc(-n2c(C)cc(C(=O)CSc3nnnn3C)c2C)c1 | 41* | -6 | -13 | -1 | -11
COc1ccc(-c2nnc(N3CCOCC3)c3ccccc23)cc1 | 2 | -5 | 39* | 0 | -8
Cc1ccc(N(CC(=O)NC2CCCC2)C(=O)CCCC(=O)Nc2ccccn2)cc1C | 1 | -7 | 3 | -2 | -46*
O=C(O)c1ccccc1N/N=C/c1c(Sc2nnnn2-c2ccccc2)nc2ccccn2c1=O | 20 | -5 | 8 | 22 | -43*
CCOc1ccc(NC(=O)NCCn2nnc3cc(S(=O)(=O)N(C)C)ccc32)cc1 | 1 | -1 | -1 | 1 | -5
NS(=O)(=O)c1ccc(NC(=S)Nc2ccn(Cc3cccc4ccccc34)n2)cc1 | 1 | 2 | -22 | 0 | -53*
Cc1ccc(C(C)C)c(OCC(O)CN2CCN(c3ccccc3F)CC2)c1 (stereo not given) | 4 | -1 | 11 | 1 | -34*
COc1ccc(CNCCc2ccc(Cl)cc2)cc1OCc1ccccc1 | 58* | -3 | 21 | 0 | -19
